Source: the supplement of paper PMC12282887
± gives the standard deviation of the averaged measurements.

Assays:
Test in all cases: promoter activity interaction Z-score (Lux/OD deviation from empty-vector control); higher = stronger promoter induction by the compound
[1] = system: E. coli BW25113 acrABp lux reporter
How it was run: (§1)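 In 384-well plates, 40 µl LB Lennox cultures of E. coli BW25113 with low-copy luxCDABE promoter reporters grew at 37°C. Optical density at 600 nm and light output were recorded every 30 min for 12 h, with windows of 0–8 h for wild type and 1–9 h for deletion strains, and wells under 10% of the median growth value were left out. Each value is a Z-transformed residual of growth-normalised luminescence fitted against a control.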

[2] = system: E. coli BW25113 micFp lux reporter
How it was run: as §1

[3] = system: E. coli BW25113 ompFp lux reporter
How it was run: as §1

[4] = system: E. coli BW25113 robp lux reporter
How it was run: as §1

[5] = system: E. coli BW25113 soxSp lux reporter
How it was run: as §1

[6] = system: E. coli BW25113 tolCp lux reporter
How it was run: as §1

[7] = 0.063 µg/ml, genetic background: wild type
[8] = 0.063 µg/ml, genetic background: ΔmarA
[9] = 0.063 µg/ml, genetic background: Δrob
[10] = 0.063 µg/ml, genetic background: ΔsoxS
[11] = 0.51 µg/ml, genetic background: wild type
[12] = 0.51 µg/ml, genetic background: ΔmarA
[13] = 0.51 µg/ml, genetic background: Δrob
[14] = 0.51 µg/ml, genetic background: ΔsoxS
[15] = 0.5 µg/ml, genetic background: wild type
[16] = 0.5 µg/ml, genetic background: ΔmarA
[17] = 0.5 µg/ml, genetic background: Δrob
[18] = 0.5 µg/ml, genetic background: ΔsoxS

N=C(NCCCCCCNC(=N)NC(=N)Nc1ccc(Cl)cc1)NC(=N)Nc1ccc(Cl)cc1 [Chlorhexidine]
promoter activity interaction Z-score [1, 7]: 0.528 ± 0.15
promoter activity interaction Z-score [1, 8]: 0.456 ± 1.1
promoter activity interaction Z-score [1, 9]: -0.0468 ± 0.34
promoter activity interaction Z-score [1, 10]: -0.413 ± 0.67
promoter activity interaction Z-score [1, 11]: -0.0541 ± 0.33
promoter activity interaction Z-score [1, 12]: 0.0169 ± 0.15
promoter activity interaction Z-score [1, 13]: 0.0299 ± 0.11
promoter activity interaction Z-score [1, 14]: 0.236 ± 0.23
promoter activity interaction Z-score [2, 7]: -0.138 ± 0.035
promoter activity interaction Z-score [2, 8]: 0.119 ± 0.018
promoter activity interaction Z-score [2, 9]: -0.0387 ± 0.0014
promoter activity interaction Z-score [2, 10]: -0.423 ± 0.21
promoter activity interaction Z-score [2, 11]: -0.4228 ± 0.0029
promoter activity interaction Z-score [2, 12]: -0.153 ± 0.15
promoter activity interaction Z-score [2, 13]: -0.204 ± 0.03
promoter activity interaction Z-score [2, 14]: 0.196 ± 0.032
promoter activity interaction Z-score [3, 7]: 0.348 ± 0.12
promoter activity interaction Z-score [3, 8]: 0.307 ± 0.032
promoter activity interaction Z-score [3, 9]: 0.502 ± 0.096
promoter activity interaction Z-score [3, 10]: 0.129 ± 0.63
promoter activity interaction Z-score [3, 11]: 0.552 ± 0.14
promoter activity interaction Z-score [3, 12]: 0.909 ± 0.66
promoter activity interaction Z-score [3, 13]: 0.866 ± 0.037
promoter activity interaction Z-score [3, 14]: 1.02 ± 0.32
promoter activity interaction Z-score [4, 7]: 0.375 ± 0.078
promoter activity interaction Z-score [4, 8]: 0.214 ± 0.35
promoter activity interaction Z-score [4, 9]: 0.423 ± 0.27
promoter activity interaction Z-score [4, 10]: 0.406 ± 0.057
promoter activity interaction Z-score [4, 11]: -0.214 ± 0.33
promoter activity interaction Z-score [4, 12]: 0.504 ± 0.37
promoter activity interaction Z-score [4, 13]: 0.258 ± 0.6
promoter activity interaction Z-score [4, 14]: 0.18 ± 0.19
promoter activity interaction Z-score [5, 7]: -0.0504 ± 0.14
promoter activity interaction Z-score [5, 8]: 0.0857 ± 0.028
promoter activity interaction Z-score [5, 9]: 0.21 ± 0.1
promoter activity interaction Z-score [5, 10]: 0.0523 ± 0.26
promoter activity interaction Z-score [5, 11]: -0.166 ± 0.08
promoter activity interaction Z-score [5, 12]: 0.198 ± 0.063
promoter activity interaction Z-score [5, 13]: -0.014 ± 0.063
promoter activity interaction Z-score [5, 14]: -0.0376 ± 0.072
promoter activity interaction Z-score [6, 7]: 0.313 ± 0.44
promoter activity interaction Z-score [6, 8]: 0.0546 ± 1.2
promoter activity interaction Z-score [6, 9]: 0.212 ± 0.98
promoter activity interaction Z-score [6, 10]: 0.135 ± 0.81
promoter activity interaction Z-score [6, 11]: -0.539 ± 0.4
promoter activity interaction Z-score [6, 12]: 0.431 ± 0.064
promoter activity interaction Z-score [6, 13]: -0.613 ± 0.62
promoter activity interaction Z-score [6, 14]: 0.378 ± 0.96

CO[C@@]12[C@H](COC(N)=O)C3=C(C(=O)C(C)=C(N)C3=O)N1C[C@@H]1N[C@@H]12 [Mitomycin C]
promoter activity interaction Z-score [1, 7]: 0.203 ± 0.26
promoter activity interaction Z-score [1, 8]: -0.582 ± 1.1
promoter activity interaction Z-score [1, 9]: 0.184 ± 0.69
promoter activity interaction Z-score [1, 10]: 0.15 ± 0.32
promoter activity interaction Z-score [1, 15]: 0.332 ± 0.099
promoter activity interaction Z-score [1, 16]: 1.08 ± 0.83
promoter activity interaction Z-score [1, 17]: -0.0462 ± 0.55
promoter activity interaction Z-score [1, 18]: 0.117 ± 0.79
promoter activity interaction Z-score [2, 7]: 0.161 ± 0.24
promoter activity interaction Z-score [2, 8]: 0.0738 ± 0.13
promoter activity interaction Z-score [2, 9]: -0.0403 ± 0.002
promoter activity interaction Z-score [2, 10]: 0.173 ± 0.094
promoter activity interaction Z-score [2, 15]: -0.299 ± 0.0083
promoter activity interaction Z-score [2, 16]: -0.029 ± 0.23
promoter activity interaction Z-score [2, 17]: 0.266 ± 0.055
promoter activity interaction Z-score [2, 18]: 0.362 ± 0.13
promoter activity interaction Z-score [3, 7]: 0.468 ± 0.27
promoter activity interaction Z-score [3, 8]: -0.243 ± 0.38
promoter activity interaction Z-score [3, 9]: 0.492 ± 0.67
promoter activity interaction Z-score [3, 10]: 0.619 ± 0.42
promoter activity interaction Z-score [3, 15]: 0.63 ± 0.16
promoter activity interaction Z-score [3, 16]: 1.34 ± 1.3
promoter activity interaction Z-score [3, 17]: 1.2 ± 0.71
promoter activity interaction Z-score [3, 18]: 0.778 ± 0.46
promoter activity interaction Z-score [4, 7]: 0.242 ± 0.52
promoter activity interaction Z-score [4, 8]: -0.678 ± 0.028
promoter activity interaction Z-score [4, 9]: 0.808 ± 0.56
promoter activity interaction Z-score [4, 10]: -0.138 ± 0.57
promoter activity interaction Z-score [4, 15]: 1.05 ± 0.1
promoter activity interaction Z-score [4, 16]: 0.91 ± 0.79
promoter activity interaction Z-score [4, 17]: 0.226 ± 0.38
promoter activity interaction Z-score [4, 18]: -0.0862 ± 0.5
promoter activity interaction Z-score [5, 7]: 0.078 ± 0.11
promoter activity interaction Z-score [5, 8]: -0.129 ± 0.16
promoter activity interaction Z-score [5, 9]: -0.043 ± 0.0072
promoter activity interaction Z-score [5, 10]: 0.00107 ± 0.095
promoter activity interaction Z-score [5, 15]: 0.163 ± 0.12
promoter activity interaction Z-score [5, 16]: -0.1 ± 0.14
promoter activity interaction Z-score [5, 17]: -0.0272 ± 0.011
promoter activity interaction Z-score [5, 18]: 0.103 ± 0.21
promoter activity interaction Z-score [6, 7]: 0.274 ± 0.61
promoter activity interaction Z-score [6, 8]: -0.71 ± 0.23
promoter activity interaction Z-score [6, 9]: -0.666 ± 0.03
promoter activity interaction Z-score [6, 10]: 0.252 ± 0.77
promoter activity interaction Z-score [6, 15]: 0.54 ± 0.56
promoter activity interaction Z-score [6, 16]: -0.295 ± 0.4
promoter activity interaction Z-score [6, 17]: 0.224 ± 0.11
promoter activity interaction Z-score [6, 18]: 1.46 ± 0.25
